The supplement of paper PMC9694430
“And” between values parts separate entries of the source, which are not always exact repeats. Identical values can stand only once. Counter-ions that a name gives are not always drawn.

Columns and labels:
Assay in all cases: thermal shift delta Tm vs DMSO control; higher = stronger stabilization (binding)
Conditions in all cases: 12.5 µM; protein concentration 2 µM
[1] = system: LOC_OS04G57630-cb004
In short: (§1)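 Purified, E. coli-expressed rice kinase domain constructs were tested by differential scanning fluorimetry in 96-well plates: 19.5 μl of 2 μM kinase in 100 mM potassium phosphate pH 7.5, 150 mM NaCl, 10% glycerol, 5 × SYPRO Orange, plus compound in DMSO. Fluorescence was read from 25°C to 95°C at 0.05°C/s. Melting temperatures came from Boltzmann fits, and the shift is the triplicate mean relative to protein with DMSO alone.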

[2] = system: LOC_OS05G07850-cb002
In short: as §1

[3] = system: LOC_OS05G16824-cb004
In short: as §1

[4] = system: LOC_OS05G28520-cb001
In short: as §1

[5] = system: LOC_OS05G30820-cb001
In short: as §1

[6] = system: LOC_OS05G43570-cb004
In short: as §1

[7] = system: LOC_OS06G16330-cb003
In short: as §1

[8] = system: T1, LOC_OS06G22820-cb001
T1 sequence (whole entry): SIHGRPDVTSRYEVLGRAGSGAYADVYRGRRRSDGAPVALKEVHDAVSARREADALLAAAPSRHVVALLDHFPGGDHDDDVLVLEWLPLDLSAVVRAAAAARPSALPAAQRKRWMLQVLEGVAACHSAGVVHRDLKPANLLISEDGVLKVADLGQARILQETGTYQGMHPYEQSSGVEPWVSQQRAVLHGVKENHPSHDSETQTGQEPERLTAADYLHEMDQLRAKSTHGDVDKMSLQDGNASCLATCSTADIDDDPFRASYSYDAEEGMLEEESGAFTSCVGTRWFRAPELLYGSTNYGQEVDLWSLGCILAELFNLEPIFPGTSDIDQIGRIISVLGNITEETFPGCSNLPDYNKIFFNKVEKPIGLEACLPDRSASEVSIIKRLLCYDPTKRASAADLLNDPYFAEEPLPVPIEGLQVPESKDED
In short: as §1

[9] = system: LOC_OS07G06570-cb004
In short: as §1

[10] = system: LOC_OS07G07230-cb001
In short: as §1

Sequence of LOC_OS06G16330-cb003 (as listed by the source): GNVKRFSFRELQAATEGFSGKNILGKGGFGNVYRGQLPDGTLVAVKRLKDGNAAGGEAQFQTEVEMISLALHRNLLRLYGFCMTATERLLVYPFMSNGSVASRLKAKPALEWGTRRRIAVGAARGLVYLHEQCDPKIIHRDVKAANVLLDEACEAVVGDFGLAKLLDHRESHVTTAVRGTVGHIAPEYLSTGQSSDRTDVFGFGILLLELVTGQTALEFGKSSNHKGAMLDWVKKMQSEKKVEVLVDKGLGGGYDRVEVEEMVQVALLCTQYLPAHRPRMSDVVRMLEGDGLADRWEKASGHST

| SMILES | thermal shift delta Tm [1] | thermal shift delta Tm [2] | thermal shift delta Tm [3] | thermal shift delta Tm [4] | thermal shift delta Tm [5] | thermal shift delta Tm [6] | thermal shift delta Tm [7] | thermal shift delta Tm [8] | thermal shift delta Tm [9] | thermal shift delta Tm [10] |
| --- | --- | --- | --- | --- | --- | --- | --- | --- | --- | --- |
| Cc1cnc(-c2cnc(NCCNc3ccc(C#N)cn3)nc2-c2ccc(Cl)cc2Cl)[nH]1 | -0.09 °C and 0.72 °C | 4.65 °C and 4.93 °C | 1.04 °C and 0.06 °C | 0.2 °C and 0.82 °C | 0.54 °C and 0.26 °C | 0.69 °C and 1.04 °C | -0.09 °C and -0.17 °C | 0.67 °C and 1.04 °C | 0.67 °C and 1.49 °C | 0.25 °C and -0.23 °C |
| CC[C@@H]1C(=O)N(C)c2cnc(Nc3ccc(C(=O)N[C@H]4CC[C@H](N5CCN(CC6CC6)CC5)CC4)cc3OC)nc2N1C(C)C [Volasertib (BI 6727)] | 0.28 °C | 1.33 °C | 2.5 °C | -0.32 °C | 0.58 °C | 0.4 °C | 0.46 °C | 0.34 °C | 0.62 °C | -0.12 °C |
| Cc1c(C(=O)Nc2ccc(Oc3ccnc4[nH]cc(-c5ccccc5)c34)c(F)c2)c(=O)n(-c2ccc(F)cc2)n1C | 0.42 °C | 14.4 °C | 1.37 °C | 0.13 °C | 0.63 °C | 0.25 °C | 6.4 °C | 0.86 °C | 1.05 °C | -0.13 °C |
| COc1cc2/c(=N/c3ccc(Br)cc3F)nc[nH]c2cc1OCC1CCN(C)CC1 [Vandetanib (ZD6474)] | 2.9 °C | 9.77 °C | 2.5 °C | 0.62 °C | 0.52 °C | -0.25 °C | 9.59 °C | 1.8 °C | 4.17 °C | 0.94 °C |
| CCN(CC)CCNC(=O)c1c(C)[nH]c(/C=C2\C(=O)Nc3ccc(F)cc32)c1C [Sunitinib Malate] | 4.24 °C | 8.46 °C | 13.1 °C | 1.41 °C | 0.86 °C | 0.2 °C | 7.74 °C | 0.19 °C | 0.48 °C | 0.56 °C |
| O=C(Nc1cccc(C(F)(F)F)c1)c1cccc2cc(Oc3cc(CO)ncn3)ccc12 | 0.45 °C | -0.21 °C | -4.53 °C | 0.52 °C | 0.8 °C | 0.31 °C | -0.18 °C | 0.78 °C | 0.98 °C | 0.86 °C |
| COc1ccc([C@@H]2OC[C@H]3[C@@H]2CO[C@@H]3c2ccc(O[C@@H]3O[C@H](CO)[C@@H](O)[C@H](O)[C@H]3O)c(OC)c2)cc1OC [Forsythin] | -0.22 °C | -0.42 °C | -9.57 °C | 0.25 °C | -0.02 °C | 0.21 °C | -0.18 °C | 0.41 °C | 0.89 °C | 0.9 °C |
| Cc1ccc(S(=O)(=O)/C=C/C#N)cc1 | 2.48 °C | 7.56 °C | -14.7 °C | 0.54 °C | -0.01 °C | -0.14 °C | -0.31 °C | 0.01 °C | 1.13 °C | -0.21 °C |
| CNC(=O)c1cccc(-c2ccc3c(N4CCOC[C@@H]4C)nc(N4CCOC[C@@H]4C)nc3n2)c1 [Vistusertib (AZD2014)] | -0.14 °C | 0.07 °C | -6.13 °C | -0.26 °C | 0.67 °C | 0.5 °C | 0.19 °C | 0.59 °C | 0.64 °C | 0.29 °C |
| O=C(Nc1cccc(Cl)c1)Nc1ncc(CCNc2ncnc3ccsc23)s1 [SNS-314 Mesylate] | 2.15 °C | 7.18 °C | 2.52 °C | 1.77 °C | 0.46 °C | 1.08 °C | 4.68 °C | 1.24 °C | 0.91 °C | -0.06 °C |
| O=c1cc(N2CCOCC2)oc2c(-c3ccccc3)cccc12 | 0.2 °C | 1.02 °C | 0.85 °C | 0.91 °C | 0.41 °C | 0.98 °C | 0.37 °C | 1.05 °C | 0.89 °C | -0.39 °C |
| CCOc1cc(N2CCC(O)CC2)ccc1Nc1ncc2c(n1)N(C)c1ccccc1C(=O)N2C | -0.09 °C | 1.85 °C | -1.07 °C | 0.32 °C | 0.48 °C | 0.23 °C | 0.05 °C | 0.49 °C | 1.48 °C | 0.47 °C |
| CN1CCC(CNc2ccc3ncc(-c4cccc(OC(F)(F)F)c4)n3n2)CC1 [SGI-1776 free base] | 1.46 °C | 12 °C | 3.25 °C | 0.98 °C | 0.86 °C | 0.36 °C | 3.37 °C | 0.41 °C | 0.32 °C | 0.72 °C |
| CN1CCN(c2ccc3nc(-c4c(N)c5c(F)cccc5[nH]c4=O)[nH]c3c2)CC1 [Dovitinib (TKI-258, CHIR-258)] | 1.24 °C | 6.74 °C | 12.6 °C | 1.08 °C | 0.71 °C | 0.77 °C | 3.64 °C | 0.56 °C | 1.13 °C | 0.36 °C |
| O=C1Nc2ccc(CN3C(=O)CSC3=O)cc2/C1=C/c1cc(CN2CCOCC2)c[nH]1 | 1.02 °C | 6.39 °C | 8.47 °C | 0.01 °C | 0.12 °C | 0.23 °C | 9.36 °C | 1.05 °C | 1.86 °C | 0.48 °C |
| O=C(O)c1ccc2c(c1)nc(Nc1cccc(Cl)c1)c1ccncc12 [Silmitasertib (CX-4945)] | 0.56 °C | 8.41 °C | 3.01 °C | 0.57 °C | 0.68 °C | 0.46 °C | 3.05 °C | 0.65 °C | 1.59 °C | 0.82 °C |
| Cc1c(Cn2c(C)nc3c(C(=O)O)cc(N4CCOCC4)cc32)cccc1C(F)(F)F | -0.06 °C | -0.15 °C | -2.15 °C | -0.07 °C | 0.36 °C | 0.33 °C | -0.16 °C | 0.35 °C | 1.32 °C | 0.5 °C |
| COc1ccc(S(=O)(=O)N(C(C)=O)c2ccccc2/C=C/c2cc[n+]([O-])cc2)cc1 | 0.43 °C | 0.92 °C | -6.15 °C | 0.67 °C | 0.66 °C | 0.45 °C | 0.41 °C | 0.58 °C | 1.06 °C | 0.31 °C |
| CC(C)CC(NC(=O)C(Cc1ccccc1)NC(=O)C(CCC(N)=O)NC(=O)C(Cc1ccc(O)cc1)NC(=O)C(C)NC(=O)CNC(=O)C(CCCCN)NC(=O)C(Cc1c[nH]c2ccccc12)NC(=O)C(NC(=O)C(Cc1c[nH]c2ccccc12)NC(=O)C(CCCCN)NC(=O)CNC(=O)C(CC(N)=O)NC(=O)C(CCC(=O)O)NC(=O)C(Cc1c[nH]c2ccccc12)NC(=O)C(NC(=O)C(Cc1c[nH]c2ccccc12)NC(=O)C(CO)NC(=O)CNC(=O)C1CCCN1C(=O)C(Cc1c[nH]c2ccccc12)NC(=O)C(CCC(N)=O)NC(=O)C(Cc1ccccc1)NC(=O)CNC(=O)C(N)Cc1c[nH]cn1)C(C)O)C(C)O)C(=O)NC(CCCCN)C(=O)NCC(=O)NCC(=O)NCC(=O)NCC(=O)NC(CO)C(=O)NC(CCCNC(=N)N)C(=O)NC(CCCNC(=N)N)C(=O)NC(CCCNC(=N)N)C(=O)NC(CCCNC(=N)N)C(=O)NC(CCCNC(=N)N)C(=O)NC(CCCNC(=N)N)C(=O)NC(CCCNC(=N)N)C(=O)NC(CCCNC(=N)N)C(=O)NC(CCCNC(=N)N)C(=O)O (stereo not given) | 0.42 °C | 3.56 °C | 2.71 °C | 0.07 °C | 0.42 °C | 1.33 °C | 0.39 °C | 1.2 °C | 0.27 °C | 0.04 °C |
